Rows were chosen to be rich in hits. Some 3.5% of all compounds tested hit in one or more screens of this group.
TEAD-YAP block = TEAD-YAP interaction inhibition; inhibition, % at 9.12 µM; HEK-TIYL cells, TEAD-Gal4/YAP UAS-luciferase luminescence; 640,000 compounds, 1.4% hits; in the data active = inhibition above about 32%
FBW7 act = activators of human E3 ligase FBW7. AID 1259310. normalized activity (activation), % at 26.1 µM. AlphaScreen FBW7–phospho-cyclin E peptide binding, activator screen. 650,000 compounds, 0.13% hits. Q969H0; in the data active = normalized activity above about 1.9%;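 also: purified mutant Fbw7 with reduced substrate affinity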
MITF inh = inhibitors of human MITF | O75030 | AlphaScreen MITF homodimerization, bead proximity signal | inhibition, % at 2.6 µM | 650,000 compounds, 0.91% hits | AID 1259374; in the data active = inhibition above about 50%
Target sequence (O75030 whole entry, looked up): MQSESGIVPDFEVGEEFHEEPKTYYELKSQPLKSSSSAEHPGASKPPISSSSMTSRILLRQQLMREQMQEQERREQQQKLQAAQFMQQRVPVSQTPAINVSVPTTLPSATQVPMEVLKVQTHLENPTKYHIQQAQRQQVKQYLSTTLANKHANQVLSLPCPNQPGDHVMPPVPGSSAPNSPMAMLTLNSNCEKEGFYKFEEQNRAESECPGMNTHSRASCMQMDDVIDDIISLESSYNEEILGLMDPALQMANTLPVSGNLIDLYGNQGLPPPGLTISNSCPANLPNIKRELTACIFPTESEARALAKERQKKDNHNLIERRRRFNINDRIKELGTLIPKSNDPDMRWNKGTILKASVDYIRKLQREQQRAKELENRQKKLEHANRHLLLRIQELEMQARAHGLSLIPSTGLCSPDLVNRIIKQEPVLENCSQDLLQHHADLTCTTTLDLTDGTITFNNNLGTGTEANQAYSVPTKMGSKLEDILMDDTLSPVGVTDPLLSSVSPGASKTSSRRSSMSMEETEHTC
GPR151 ag = activators of human GPR151; 650,000 compounds, 1% hits; PathHunter beta-arrestin GPR151 cells, luminescence; Q8TDV0; activation, % at 11.2 µM; AID 1508602; in the data active = activation above about 4.9%
GPR151 confirm = human GPR151 activation, confirmation screen. activation, % at 11.2 µM. AID 1508609. GPR151 PathHunter beta-arrestin cells, luminescence, 90 min; % of EA-reagent control over plate median. 6,700 tested, under 10 active. shares compounds with GPR151 ag;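 active = mean percent activation across replicates above the confirmation screen cutoff of 4.91%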
GPR119 counter = activates human GPR119 in a GPR151 counter-screen | shares compounds with GPR151 ag | GPR119 PathHunter beta-arrestin cells, luminescence, 90 min; 0 = compound-well median, 100 = enzyme-acceptor control | activation, % at 11.2 µM | 6,700 compounds, 0.3% hits;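 active = mean percent activation in the counterscreen above 29.09%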;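 also: counterscreen on off-target GPR119 to flag nonselective hits from the GPR151 activator screen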
Hits are given with their value; n = inactive; x = no result shown; ! = a repeat was not active.

SMILES	TEAD-YAP block	FBW7 act	MITF inh	GPR151 ag	GPR151 confirm	GPR119 counter
CCC(=O)N(Cc1ccco1)CC1CCOC(C)(C)C1 (configuration not stated)	n	n	n	n	x	x
Cc1ccc(-n2ncc3c(=O)n(Cc4cccnc4)cnc32)cc1	n	n	n	6.6	n	n
CCc1ccc(-n2c(N3CCC(C(N)=O)CC3)nc3ccccc3c2=O)cc1	n	n	n	n	x	x
CCOc1ccc(CN2CCN(S(=O)(=O)c3ccccc3[N+](=O)[O-])CC2)cc1OC	n	n	n	n	x	x
O=[N+]([O-])c1cccc(CSc2nc(NCc3ccc(Cl)cc3)c3ccccc3n2)c1	n	n	n	n	x	x
C#CCN(Cc1ccco1)C(=O)CC1(c2ccccc2F)CC(=O)N(CCOC)C1=O (configuration not stated)	n	n	n	6.7	n	n
COC(=O)N/N=C/c1ccc(Br)s1	n	n	n	n	x	x
CCc1nc(NCCCCCO)c2nnn(Cc3ccccc3)c2n1	n	n	n	n	x	x
CCCCNC(=O)c1cc(S(=O)(=O)N2CCOCC2)ccc1Sc1ccc(Br)cc1	n	n	n	n	x	x
O=C(Nc1cc(F)ccc1F)C1CCCN(c2ncnc3c2nc2n3CCCCC2)C1 (configuration not stated)	n	n	n	8.0	n	n
COc1cc(CN2CCN(S(=O)(=O)c3ccc(F)cc3)CC2)cc(OC)c1O	n	n	n	n	x	x
CCC(C(=O)Nc1ccc(CC(=O)OC)cc1)c1ccccc1 (configuration not stated)	n	n	n	n	x	x
COC(=O)C(NC(=O)c1ccc(F)cc1)C12CC3CC(CC(C3)C1)C2 (configuration not stated)	n	n	n	n	x	x
O=c1[nH]c(SCc2ccccc2)nc2c1C1(CCCCC1)Cc1ccccc1-2	n	n	n	n	x	x
COc1cc2c(cc1OC)CN(Cc1cccc([N+](=O)[O-])c1)CC2	n	n	n	8.0	n	n
O=C(CN(c1ccccc1)S(=O)(=O)c1ccccc1)N1CCN(Cc2ccccc2)CC1	n	n	n	n	x	x
O=C(Nc1nnc(S(=O)(=O)N2CCCCC2)s1)c1ccc(Cl)cc1	n	n	n	5.6	n	n
CC(=O)Oc1ccc(C2C3=C(CC(C)(C)CC3=O)OC3=C2C(=O)CC(C)(C)C3)cc1	n	n	n	n	x	x
CN1CCN(Cc2ccc(-c3ccccc3Cl)o2)CC1CCO (configuration not stated)	n	n	n	14	n	n
COc1ccc(CCN2C(=O)c3ccc(Oc4ccc(Nc5ncnc6ccccc56)cc4)cc3C2=O)cc1OC	97	n	n	6.6	n	n
COc1ccc(N2C(=O)NC(=O)/C(=C/c3cc(Cl)c(O)c(OC)c3)C2=O)cc1	n	n	n	n	x	x
CCOC(=O)C(=O)Nc1cc(OCC)c(NC(=O)CC)cc1OCC	n	n	n	n	x	x
Cc1cccc(C)c1-n1c(=S)sc2c(=O)n(-c3ccccc3)c(SCC(=O)c3ccccc3)nc21	n	n	n	6.1	n	n
CCc1ccc(NC(=O)C(CC)Sc2nc3cc(OC)c(OC)cc3c(=O)n2CCc2ccc(Cl)cc2)cc1 (configuration not stated)	n	n	n	6.5	n	n
CCOC(=O)COc1ccc(S(=O)(=O)NC(C)CC)cc1 (configuration not stated)	n	n	n	5.3	n	n
SMILES	TEAD-YAP block	FBW7 act	MITF inh	GPR151 ag	GPR151 confirm	GPR119 counter
O=C(/C=C/c1ccco1)Nc1sc2c(c1C(=O)NCc1ccco1)CCC2	n	n	n	n	x	x
Cc1cc(NC(=O)/C(=C/c2cccc([N+](=O)[O-])c2)NC(=O)c2cccs2)ccc1Br	n	n	n	n	x	x
O=C(CCN1CCN(C2c3ccccc3-c3ccccc32)CC1)Nc1ccc(F)cc1	n	n	n	6.8	n	n
Nc1c(C(=O)O)[nH]c(=O)[nH]c1=O	n	n	n	5.1	n	n
Cc1ccc(OCC(=O)N/N=C\c2cccn2C)c([N+](=O)[O-])c1	n	n	n	5.3	n	n
COc1cccc(C(=O)N2CCN(Cc3ccccc3OC)CC2)c1	n	n	n	n	x	x
CCCNC(=O)C(=O)Nc1ccccc1CC	n	n	n	6.7	n	n
Cc1cccc(NC(=O)c2cc(N3C(=O)CCC3=O)ccc2N2CCCCC2)c1	n	n	n	8.2	n	n
CC(=O)c1cccc(NC(=O)Nc2ccc(Cl)c(Cl)c2)c1	n	n	n	n	x	x
Cc1ccc(C)c(OCC(=O)NCCCN(C)C)c1	n	n	n	9.1	n	n
COc1ccccc1C(=O)NC(=O)CCl	n	n	n	n	x	x
Cc1cc(C)n(-c2cc(NCCNC(=O)C(C)(C)Oc3ccc(Cl)cc3)nc(C)n2)n1	n	n	n	8.6	n	n
COc1ccccc1NC(=O)CSc1nnc(CCNC(=O)c2ccc(C)cc2)n1C	n	n	n	6.1	n	n
Cc1cc(NC(=O)C(C)n2cc([N+](=O)[O-])cn2)ccc1Br (configuration not stated)	n	n	n	5.2	n	n
O=C(CCCc1ccccc1)Nc1ccc(O)cc1C(=O)O	n	n	n	n	x	x
Cc1ccc(C(=O)O)cc1N1C(=O)c2ccc(Oc3ccc([N+](=O)[O-])cc3)cc2C1=O	n	n	n	6.8	n	n
Clc1ncnc2c1oc1ccccc12	n	n	n	9.1	n	n
COc1ccc(-c2nc(NCCN(C(C)C)C(C)C)nc(OC)n2)cn1	n	n	n	6.1	n	n
Cc1cc(CSC(=N)N)c(O)c(C(C)(C)C)n1	n	n	n	n	x	x
S=C(Nc1ccc(Cl)cc1)N(Cc1ccccc1)Cc1cccs1	n	n	n	n	x	x
COc1cccc(NC2=NCC(=O)N2Cc2ccc(F)cc2)c1	n	n	n	6.0	n	n
CCC1(CCC(=O)NCC2(c3ccccc3)CCOCC2)CCC(=O)N1 (configuration not stated)	n	n	n	9.5	n	n
CSc1cccc(C(=O)N(CC2CCCO2)c2nc3c(C)ccc(C)c3s2)c1 (configuration not stated)	n	n	n	n	x	x
COc1cc(C2NC(=O)NC(C)=C2C(C)=O)cc(Br)c1OCc1ccccc1 (configuration not stated)	n	n	n	5.7	n	n
CC(C)NC(=O)CCn1c(=O)oc2ccccc21	n	n	n	8.1	n	n
CC(=O)Nc1cccc(NC(=O)CSc2nc3cc4c(cc3cc2C)OCO4)c1	n	n	n	n	x	x
CNS(=O)(=O)c1cccc(C(=O)OCc2cc(C(C)=O)ccc2OC)c1	n	n	n	5.0	n	n
O=C(c1cc(Cl)ccc1[N+](=O)[O-])N1CCN(c2ncccn2)CC1	n	n	n	8.3	n	n

Bioassay records: PubChem BioAssay, The Scripps Research Institute Molecular Screening Center
